Here are results for 44 sequences from publication PMC7819943, “Rice protein-binding microarrays: a tool to detect cis-acting elements near promoter regions in rice”.

In all, about 35,000 sequences were measured (“fluorescence intensity (a.u.)”: median about 10,000, highest 2% from about 52,000 on). This is one part of a sample in which the highest values are shown more often than they occur.

For the assay, the target named is T1, OsWOX13 (Oryza sativa, UniProt Q5QMM3 1-267).
T1 sequence: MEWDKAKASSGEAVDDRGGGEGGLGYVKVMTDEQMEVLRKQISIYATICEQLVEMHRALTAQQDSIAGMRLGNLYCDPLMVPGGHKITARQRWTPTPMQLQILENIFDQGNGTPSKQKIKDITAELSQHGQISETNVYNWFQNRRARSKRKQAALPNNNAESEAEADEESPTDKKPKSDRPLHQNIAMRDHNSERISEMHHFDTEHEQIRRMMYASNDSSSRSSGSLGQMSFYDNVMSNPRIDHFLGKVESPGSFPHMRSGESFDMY
In words: protein-binding microarray (RPBM); PBS, 2% BSA, 51.3 ng/ul salmon testes DNA, 50 uM zinc acetate, 200 nM TF, 25 C, 1 h; high values mean tight binding. The settings on record: protein: recombinant; tags: N-terminal polyhistidine and DsRed monomer fusion (pET32a); label: CyDye5-dUTP incorporated in the synthesized complementary strand; 3' TTTTT single-stranded linker to array surface; dsDNA, one strand shown. In a few lines:
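The binding signal for each feature is its fluorescence intensity in arbitrary units. An Axon 4000B scanner was used to read a custom Agilent array that had been made double-stranded with Cy5-dUTP primer extension, blocked with 2% BSA, incubated at 25 °C for 1 h with 200 nM protein in PBS, 2% BSA, salmon testes DNA and 50 µM zinc acetate, and washed. The protein was an N-terminal polyhistidine–DsRed transcription factor fusion from E. coli BL21-CodonPlus, purified on Ni–NTA.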
With “CCAAATGGGACAAAAGATTGAAAAGAAAACTGACAGCCGCCGGAGTCACCTAGTGCAG”, the binding signal was 13900 fluorescence intensity (a.u.).

On to “TAAAATTATCAAAATATTATATTATACACATAAGATTGTACGGAGTCACCTAGTGCAG”, for which the binding signal is 5140 fluorescence intensity (a.u.).

As for “ATGATTGATTGTAAATTAGGTTGAATAATTGATATATACTCGGAGTCACCTAGTGCAG”, the binding signal is 54800 fluorescence intensity (a.u.).

Take “TTTGATTGTGGTTATTGCACTGAAATTTTACAGATATTGTCGGAGTCACCTAGTGCAG”: the binding signal is 31800 fluorescence intensity (a.u.).

Regarding “TGAAATTAATTTGATGTGATAGATTTCTAGGTTTTCTTTGCGGAGTCACCTAGTGCAG”, the binding signal was 64300 fluorescence intensity (a.u.).

Turning to “CAATAAATTTGAATAGCAATTGGTATATGTCATATCTGGTCGGAGTCACCTAGTGCAG”, the binding signal is 14900 fluorescence intensity (a.u.).

For the sequence “GAATCTTGAAATTGAGCTGATTAATTTTCTTCTTGTTGAGCGGAGTCACCTAGTGCAG”, the binding signal is 11800 fluorescence intensity (a.u.).

Regarding “ATGTAATTTCACCATAACTATATATTATAATAAGATAAGTCGGAGTCACCTAGTGCAG”, the binding signal is 8720 fluorescence intensity (a.u.).

“TTAATTAGATGCTCATATAAATATGGTGAAACCTGCATGCCGGAGTCACCTAGTGCAG”: the binding signal is 21500 fluorescence intensity (a.u.).

For the sequence “ATTAAGTCTAATTAATCTGTTATTAGCAAATGTTTACTGTCGGAGTCACCTAGTGCAG”, the binding signal was 11100 fluorescence intensity (a.u.).

For the sequence “TGGACATTGACAAAATCACAGATCCAGTAAGTACTAGTATCGGAGTCACCTAGTGCAG”, the binding signal is 3170 fluorescence intensity (a.u.).

Take “GTGTGTGATGGGTTAATCGATGTGCTATGTTATTGGTTTCCGGAGTCACCTAGTGCAG”: the binding signal was 5310 fluorescence intensity (a.u.).

Take “GTGCAATTTAACTCCATAAATTACTTTCAGAAATGTGCAGCGGAGTCACCTAGTGCAG”: the binding signal is 11300 fluorescence intensity (a.u.).

On to “TTGAATTTAAATTTAAACGTATAGTGCCTTCCCTTTTACGCGGAGTCACCTAGTGCAG”, for which the binding signal is 22900 fluorescence intensity (a.u.).

As to “GCAAATTGATAATTGAAACAGAATTCAGTCGTTTGTACAGCGGAGTCACCTAGTGCAG”, the binding signal is 62700 fluorescence intensity (a.u.).

With “ACTGCTAATTAACCCTCTATAAATGCATGCCTCTCACCACCGGAGTCACCTAGTGCAG”, the binding signal is 30400 fluorescence intensity (a.u.).

On to “ACAATTAATTTAATTAAATTGAGGTCAGCCATGCATGCAGCGGAGTCACCTAGTGCAG”, for which the binding signal is 64800 fluorescence intensity (a.u.).

As for “CCCTCCATCCCCTCAGTCCACTCAATCACCACACCAGCCACGGAGTCACCTAGTGCAG”, the binding signal was 3850 fluorescence intensity (a.u.).

As for “ATAATTAGATTAAAATAGATTTTACCCGTTGCAATGCACGCGGAGTCACCTAGTGCAG”, the binding signal was 56200 fluorescence intensity (a.u.).

In the case of “ACTTTAATTAGTCGTGATCAATCAATCAATCTGAATCTGTCGGAGTCACCTAGTGCAG”, the binding signal is 65100 fluorescence intensity (a.u.).

Take “TAGATTAATTTGTCATCAAAACACCCTCATATAATTAATTCGGAGTCACCTAGTGCAG”: the binding signal was 19200 fluorescence intensity (a.u.).

Take “CTTGATTGTTCTTTCTTGCTCAAATGCCGGCCTGTGTTGGCGGAGTCACCTAGTGCAG”: the binding signal was 53200 fluorescence intensity (a.u.).

Turning to “TGTTACTAATTTATTTGGAGGCTTCATGGTTGACCTATTGCGGAGTCACCTAGTGCAG”, the binding signal is 3440 fluorescence intensity (a.u.).

For the sequence “ATTAATTATTAATTTACTTTTGACAATTACTAATTAGCCACGGAGTCACCTAGTGCAG”, the binding signal was 56700 fluorescence intensity (a.u.).

Turning to “GATAAGTGATTGATTAACTACTAATTTAATTATCACTGTGCGGAGTCACCTAGTGCAG”, the binding signal was 63300 fluorescence intensity (a.u.).

Take “ATGATTTTCATCCGTTAGATTTGATGAATAAAGTATGAAGCGGAGTCACCTAGTGCAG”: the binding signal is 11100 fluorescence intensity (a.u.).

Turning to “ACACTAAATTATTCTACCCACAAATTAAATAATTGAAATACGGAGTCACCTAGTGCAG”, the binding signal was 9290 fluorescence intensity (a.u.).

With “ACCCAGTAATTTCCAAATCTAAAGATAGGAGATTTTAGGACGGAGTCACCTAGTGCAG”, the binding signal was 6740 fluorescence intensity (a.u.).

Consider “TGATTAACAGCAACCATAGACGGGACAGGCCAGCCCACCACGGAGTCACCTAGTGCAG”, for which the binding signal is 3260 fluorescence intensity (a.u.).

On to “TGAGTAAATGTGTTGTTGTTAATTGCTATATGTACAGTTGCGGAGTCACCTAGTGCAG”, for which the binding signal was 5280 fluorescence intensity (a.u.).

For “ATGAATTGTTAATTTTGCAAGCTGAACTTCTCATGTTTGGCGGAGTCACCTAGTGCAG”, the binding signal was 11100 fluorescence intensity (a.u.).

On to “AAGCCAATTAAACAACCAGATACTCAAGTTATAACATAATCGGAGTCACCTAGTGCAG”, for which the binding signal was 3700 fluorescence intensity (a.u.).

Take “CACATGTGATTGGGCCTCGAGCCTCAGCGTGCGTGCGCCCCGGAGTCACCTAGTGCAG”: the binding signal is 20400 fluorescence intensity (a.u.).

On to “AAACAAACTAACATGGATTGATTTTCTATAGGATGGAGGGCGGAGTCACCTAGTGCAG”, for which the binding signal was 25200 fluorescence intensity (a.u.).

With “ATACTGCTGTAACATTTGATTGGATTGAAAGGATATCGCTCGGAGTCACCTAGTGCAG”, the binding signal is 20500 fluorescence intensity (a.u.).

As for “CATGTTAATTTGGGACGAGAGTCGGACTCCTATTTCCTTTCGGAGTCACCTAGTGCAG”, the binding signal was 7570 fluorescence intensity (a.u.).

“ACAAATTGCCAACTCATGAAAGTGATCGATGATGGGCTTACGGAGTCACCTAGTGCAG”: the binding signal was 15700 fluorescence intensity (a.u.).

In the case of “TCCTTTATTATCTGTAATTGTAAAATCTTCAGATGAACACCGGAGTCACCTAGTGCAG”, the binding signal is 6210 fluorescence intensity (a.u.).

For “ATATGATCGTATAATTAAATGAGATCATGATTAAGTGGAGCGGAGTCACCTAGTGCAG”, the binding signal was 16400 fluorescence intensity (a.u.).

Regarding “ATAATAAATATATTTACATTTAGACCCTCGATGTGTCATCCGGAGTCACCTAGTGCAG”, the binding signal is 3230 fluorescence intensity (a.u.).

As for “TTATACATCCAAATTTGATTGTTGCGTGCTTATTTTGTTGCGGAGTCACCTAGTGCAG”, the binding signal is 13700 fluorescence intensity (a.u.).

For “GAACTAGCTTAATTAAACCACAATTAGAATATATGTAGGACGGAGTCACCTAGTGCAG”, the binding signal was 3750 fluorescence intensity (a.u.).

“AGTAATTGATTGGCCGGATGCTACCGGTAGTTACTGACTACGGAGTCACCTAGTGCAG”: the binding signal was 60500 fluorescence intensity (a.u.).

In the case of “GATGATAAATTAAGTCACAATAAATAAATAATAATAATATCGGAGTCACCTAGTGCAG”, the binding signal was 5820 fluorescence intensity (a.u.).
